Laboratory results as given in PubChem BioAssay AID1851 (National Center for Advancing Translational Sciences (NCATS), 2009).
“And” between values parts separate entries of the source, which are not always exact repeats. Equal values may be shown once. In all, about 16,000 compounds went through this assay and about 4,000 (25%) were called active. About 26% were inconclusive and are not listed. The call rests on the fitted dose curve; in most records, active means well fitted curve in the direction sought with a large enough effect; inconclusive means small, poorly fitted or top-dose-only effect, or effect the other way; inactive means no such curve, though single readings can be large or run the other way. These entries were drawn from the full list. Some structures have more than one record in an assay (separate samples or runs), and their calls can disagree. Square brackets hold non-standard residues; d marks the D form. Peptide text beside a SMILES is read from it. * marks the point of attachment. ξ: configuration not given here. Cbz = O=C(OCc1ccccc1)*; PhAc = O=C(Cc1ccccc1)*; OBn = c1ccc(CO*)cc1; ξP = O=C(O)C1CCCN1

biological target: Cytochrome P450 2C9 (Homo sapiens) (UniProt P11712); assay: Cytochrome panel assay with activity outcomes; details: recombinant CYP, pro-luciferin dealkylation, luminescence, p450-cyp2c9; series mostly up to 57.1 µM
On the % scale 0 is the no-effect control and ±100 the full control effect.

Cytochrome P450 2C9 (Homo sapiens), sequence (P11712 whole entry, looked up): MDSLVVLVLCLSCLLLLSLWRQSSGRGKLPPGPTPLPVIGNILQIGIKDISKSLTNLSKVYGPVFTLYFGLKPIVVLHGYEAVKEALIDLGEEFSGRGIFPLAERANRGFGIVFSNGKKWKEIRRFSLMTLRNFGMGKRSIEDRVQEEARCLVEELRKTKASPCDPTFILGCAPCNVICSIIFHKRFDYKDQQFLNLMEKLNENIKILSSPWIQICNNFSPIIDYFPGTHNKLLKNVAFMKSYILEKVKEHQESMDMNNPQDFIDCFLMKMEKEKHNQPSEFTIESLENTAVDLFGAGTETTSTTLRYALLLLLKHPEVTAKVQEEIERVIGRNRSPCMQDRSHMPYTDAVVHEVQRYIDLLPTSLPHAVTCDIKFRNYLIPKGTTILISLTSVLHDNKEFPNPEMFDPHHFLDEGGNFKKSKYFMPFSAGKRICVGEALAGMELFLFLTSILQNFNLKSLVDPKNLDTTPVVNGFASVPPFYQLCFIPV

Row | Compound | AC50 | activity, negative = inhibition
1 | Cc1ccccc1/C=N\NC(=O)c1csnn1 | inactive | 
2 | CC(C)Cn1cnc2c(SCc3ccccn3)nc(N)nc21 |  | 0.334% [at 11.4 µM] (inactive)
3 | NCCCCCCNS(=O)(=O)c1cccc2c(Cl)cccc12 | 3.16 µM (active) | 
4 | COCCn1c(=O)c(C)nc2cnc(N(C)C)nc21 | inactive | 
5 | CCn1c(C)c(/C=N/Nc2nc3ccccc3s2)c2ccccc21 | inactive | 
6 | CCn1nc(C)c(NC(=O)/C=C/c2cnn(C)c2C)c1C | inactive | 
7 | O=C1N=C(N2CCOCC2)S/C1=C\C=C/c1ccccc1 | inactive | 
8 | CC(=O)c1cnc2cc(C)nn2c1C | inactive | 
9 | O=C(Nc1ccc(Br)cc1)C1CCC(=O)N1Cc1ccccc1Cl (centres undefined) | 0.447 µM (active) | 
10 | CN(C)S(=O)(=O)c1ccc(NC(=O)COC(=O)c2ccccn2)cc1 | 10 µM (active) | 
11 | CN(C)Cc1ccccc1-c1cncnc1NC1CC1 |  | 8.78% [at 2.29 µM] (inactive)
12 | CC(=O)NCCNc1nc(-c2ccc3c(c2)OCO3)nc2ccccc12 |  | 5.84% [at 2.29 µM] (inactive)
13 | C=CCN(CC=C)CC(O)Cn1c2ccccc2c2ccccc21 (centres undefined) | 14.1 µM (active) | 
14 | CC(C)(C)NS(=O)(=O)c1ccc(NS(=O)(=O)c2ccc(F)cc2)cc1 | 0.2 µM (active) | 
15 | Nc1nc(N)[n+]([O-])c(N)c1NCO |  | 6.07% [at 11.4 µM] (inactive)
16 | COc1ccccc1CNc1ncnc2ccc(-c3ccc(C(=O)N(C)C)cc3)cc12 |  | 0.573% [at 2.29 µM] (inactive)
17 | COc1ccc(C(=O)N2CCC3(CCN(Cc4cc(C(F)(F)F)cc(C(F)(F)F)c4)CC3)CC2)cc1 | inactive | 
18 | O=C(CCN1C(=O)c2ccccc2C1=O)NC(=S)Nc1cccc(Cl)c1 | 10 µM (active) | 
19 | COC(=O)[C@@H]1C[C@H]1[C@@H](NC(=O)Oc1ccc(F)cc1)c1ccccc1 | 3.98 µM (active) | 
20 | O=C(c1cc(C(F)(F)F)cc(C(F)(F)F)c1)N1CCC[C@@]2(CCN(c3ccccc3)C2)C1 | inactive | 
21 | CCOC(=O)C1C(=O)C=C(c2ccc(C)cc2)CC1c1ccco1 (centres undefined) | 3.16 µM (active) | 
22 | Oc1ccc(-c2[nH]ncc2-c2ccc(Cl)cc2)c(O)c1 | 0.794 µM (active) | 
23 | O=C(c1cnccn1)N1CCC2(CC1)CN(Cc1nccs1)C2 | inactive | 

Row | Compound | AC50 | activity, negative = inhibition
24 | O=C(CC(NS(=O)(=O)c1ccc(Cl)cc1)c1ccco1)NCc1ccco1 (centres undefined) | 10 µM (active) | 
25 | N#Cc1ccccc1-c1cncnc1NCc1cccnc1 |  | 12.7% [at 2.29 µM] (inactive)
26 | CC(C)c1cccc2c([Si](C)(C)C)c3c(nc12)-c1cccc(=O)n1C3 | 2 µM (active) | 
27 | Nc1ccc(C(=O)NCC(=O)O)cc1 |  | 9.9% [at 25.6 µM] (inactive)
28 | CN1CCN(c2nc(-c3cccnc3)nc3ccccc23)CC1 |  | 16.9% [at 2.29 µM] (inactive)
29 | Cc1cc(C)n(-c2nc(NCC(C)O)c3c4c(sc3n2)COC(C)(C)C4)n1 (centres undefined) | 15.8 µM (active) | 
30 | N=C1SCC(=O)N1c1nc(-c2ccccc2)cs1 | inactive | 
31 | COc1ccc2c(c1)c(=O)oc1c(C)c(OCC(=O)N3CCc4ccccc4C3)ccc12 | 1 µM (active) | 
32 | O=S1(=O)CCN(c2ccccc2CC(c2c[nH]c3ccccc23)c2c[nH]c3ccccc23)CC1 | 3.16 µM (active) | 
33 | O=S(=O)(c1ccccc1)N1CCC2(CCCN(Cc3nccs3)C2)CC1 | inactive | 
34 | COc1ccccc1-c1nccc(NC2CCNCC2)n1 |  | 3.9% [at 2.29 µM] (inactive)
35 | N=c1nc(N2CCCCC2)cc(N)n1O | inactive | 
36 | COc1ccc(OC)c(NC(=O)c2c3c(nc4ccccc24)CCC3)c1 | 14.1 µM (active) | 
37 | CC(C)=CCC/C(C)=C/CO/N=C1/C[C@@H](O)[C@@H](O)[C@@H]2[C@@H]3C(=O)N(C[C@@H]4CCCO4)C(=O)[C@H]3CC[C@H]12 |  | 4.47% [at 11.4 µM] (inactive)
38 | NC1=N[C@H](c2ccc(Cl)cc2)N(c2ccc(S(=O)(=O)Nc3ncccn3)cc2)C(N)=N1 |  | 14.6% [at 11.4 µM] (inactive)
39 | Brc1ccc2ncnc(Nc3cccc4ccccc34)c2c1 | 2.51 µM (active) | 
40 | Cc1nc2cnc(Oc3cccc(Cl)c3)nc2n(CCc2ccccc2)c1=O | inactive | 
41 | O=C(CNC(=O)Cc1ccccc1)NCC(=O)OCc1ccccc1 (PhAc-Gly-Gly-OBn) | inactive | 
42 | CN(C)c1ncc2nc(-c3cccs3)c(=O)n(CCc3ccccc3)c2n1 | inactive | 
43 | COc1ccccc1-c1cc(NCc2cccc(C)c2)ncn1 |  | 0.571% [at 2.29 µM] (inactive)
44 | O=C1c2ccccc2C(=O)N1CCCCN(C(=O)c1cccc([N+](=O)[O-])c1)c1ccc(Cl)cc1 | 7.08 µM (active) | 
45 | CC(C)CO/N=C1/C[C@@H](O)[C@@H](O)[C@@H]2[C@@H]3C(=O)N([C@@H](C)c4ccccc4)C(=O)[C@H]3CC[C@@H]12 |  | -15.7% [at 11.4 µM] (inactive)
46 | CC1CC(C)CN(CCCNC(=O)C2CCCN(c3nnc(N4CCCC4=O)s3)C2)C1 (centres undefined) | inactive | 

Row | Compound | AC50 | activity, negative = inhibition
47 | CCOc1ccc(N2C(=O)CN=C2Nc2ccccc2F)cc1 | 12.6 µM (active) | 
48 | NS(=O)(=O)c1ccc(N=Nc2c(O)c(C(=O)O)cc3ccccc23)cc1 |  | -28.9% [at 11.4 µM] (inactive)
49 | Cc1cccc(OCC(=O)N/N=C\C=C\c2ccc3c(c2)OCO3)c1C | inactive | 
50 | COc1ccc(CCNc2nc(-c3cccnc3)cs2)cc1OC | 2.51 µM (active) | 
51 | CC(C)(C)c1onc(OCP(=O)(O)O)c1C[C@@H](N)C(=O)O | inactive | 
52 | CCCc1nc(SCC(=O)NNC(=O)C2CCCCC2)c2ccccc2n1 | inactive | 
53 | Cc1cc(OCc2nc(N)nc(N)c2-c2ccc(Cl)c(Cl)c2)ccc1[N+](=O)[O-] | 1.58 µM (active) | 
54 | COc1ncc2nc(-c3cccs3)c(=O)n(-c3ccccc3)c2n1 | inactive | 
55 | CC(C)[C@H](Sc1nc(N)nc2nc[nH]c12)C(=O)O |  | 12.2% [at 11.4 µM] (inactive)
56 | CC1=C(CC(=O)O)c2cc(F)ccc2/C1=C\c1ccc(S(C)=O)cc1 (centres undefined) | inactive and 12.6 µM (active) | 
57 | Cc1nn(-c2ccccc2)c(C)c1/C=N/NC(=O)c1cc(-c2ccc(Cl)s2)[nH]n1 | 7.94 µM (active) | 
58 | CCCc1cc2c(n1Cc1cc(F)cc(F)c1)C(C)C1CN(C(=O)c3ccccc3)C(C)(C(=O)OC)C21 (centres undefined) | 6.31 µM (active) | 
59 | O=C1c2ccccc2-c2ccc(N(Cc3ccc(Br)cc3)Cc3ccc(Br)cc3)cc21 |  | -1.26% [at 11.4 µM] (inactive)
60 | O=C(c1cc(-c2ccc(Cl)cc2Cl)on1)N1CCN(C(=O)c2ccco2)CC1 | 7.08 µM (active) | 
61 | Cc1cc(N)c2cc(NC(=O)Nc3ccc4nc(C)cc(N)c4c3)ccc2n1 |  | -18.2% [at 11.4 µM] (inactive)
62 | Cc1cc(C)c(-c2cc([C@H](C)O/N=C3/[C@H]4OC4[C@@H](O)[C@H]4[C@H]3CCn3c(=O)n(-c5ccccc5)c(=O)n34)on2)c(C)c1 (some centres undefined) |  | -29.1% [at 11.4 µM] (inactive)
63 | COc1ccccc1CC(=N)N1C[C@@H]2C(=O)CCC(c3ccccc3)(c3ccccc3)[C@@H]2C1 | inactive | 
64 | CC(C)NC[C@H](O)c1ccc2ccccc2c1 | inactive | 
65 | CN1CCN(c2ncncc2-c2cccnc2)CC1 |  | -10.3% [at 2.29 µM] (inactive)
66 | COc1ccc(C(=O)Nc2ccc3c(c2)nc(CN2CCN(C(C)=O)CC2)n3C)cc1 | inactive | 
67 | CCOC(=O)C1=C(N)n2c(s/c(=C\c3ccco3)c2=O)=C(C(=O)OCC)C1c1ccco1 (centres undefined) | 1.26 µM (active) | 
68 | CCOc1ccccc1Nc1ccc(N)cc1S(=O)(=O)O |  | -6.23% [at 11.4 µM] (inactive)
69 | Cc1nn(CC(=O)NCCN2CCOCC2)c(C)c1[N+](=O)[O-] | inactive | 

Row | Compound | AC50 | activity, negative = inhibition
70 | CC(C)C(O)(C(C)C)C(C)C |  | -0.763% [at 11.4 µM] (inactive)
71 | COC(=O)[C@@]1(Cc2ccccc2)[C@H]2c3cc(C(=O)N4CCCC4)n(Cc4cc(F)cc5c4OCOC5)c3C[C@H]2CN1C(=O)c1ccccc1 | 0.316 µM (active) | 
72 | CCNC(=S)NNC(=O)Cc1ccccc1 | inactive | 
73 | Cc1cccc(CNc2ncncc2-c2ccccc2Cl)c1 |  | 7.19% [at 2.29 µM] (inactive)
74 | COCCn1c(=O)c(-c2cc(F)cc(F)c2)nc2cnc(N(C)C)nc21 | inactive | 
75 | O=C(CNC(=O)OCc1ccccc1)NCC(=O)N1CCCC1C(=O)OCc1ccccc1 (stereo not drawn) (Cbz-Gly-Gly-[ξP]-OBn) | inactive | 
76 | CN1CCN(c2ncc3nc(-c4cc(F)cc(F)c4)c(=O)n(Cc4cccs4)c3n2)CC1 | inactive | 
77 | CN(C)CCNC(=S)Nc1cccc(Cl)c1 | inactive | 
78 | C=CCN1CCN(c2nc3ccccc3nc2C#N)CC1 | 20 µM (active) | 
79 | CC(C)CN(C)c1nc(N)c(C(=O)N=C(N)N)nc1Cl | inactive | 
80 | COc1ccc2nc3cc(Cl)ccc3c(Nc3ccc(O)c(CN4CCN(C)CC4)c3)c2c1 |  | -28.4% [at 11.4 µM] (inactive)
81 | COc1ccccc1N1CCN(CCN2C(=O)CC3(CCCC3)CC2=O)CC1 | inactive | 
82 | CN(C)c1ccc(-c2cncnc2Nc2ccccc2)cc1 |  | -6.76% [at 2.29 µM] (inactive)
83 | CCCCCCCCCCCCCC(=O)O[C@H](CC(=O)O)C[N+](C)(C)C | inactive | 
84 | CN(c1ccc(C(=O)NCc2ccccn2)cc1)S(C)(=O)=O | inactive | 
85 | NS(=O)(=O)c1ccc(N=C2C(=O)Nc3ccccc32)cc1 |  | 0.554% [at 11.4 µM] (inactive)
86 | O=C(NN1C(=O)c2ccccc2C1=O)C1CCCCC1 | inactive | 
87 | COC(=O)C/C=C\[C@@H](C)[C@@H](/C=N\O[C@@H](C)c1cn([C@H](CO)Cc2ccccc2)nn1)NS(=O)(=O)c1ccc(C)cc1 |  | -29.2% [at 11.4 µM] (inactive)
88 | O=C(O)CCCCCCCC(=O)O | inactive | 
89 | CCCCNc1ccc(C(=O)OCCOCCOCCOCCOCCOCCOCCOCCOCCOC)cc1 |  | -19.2% [at 25.6 µM] (inactive)
